What was measured:
Test in all cases: DAPPL (digital affinity profiling via proximity ligation, sequencing); 10 mM Tris-HCl pH 7.5, 50 mM NaCl, 1 mM DTT, 4% glycerol, room temperature, 30 min; GST-TFs on glutathione beads, 16-mer random dsDNA library, 0.1% formaldehyde crosslink after washing; high values mean tight binding
Settings in all cases: protein: recombinant; tags: N-terminal GST; dsDNA, one strand shown
ELK1 = molecular target: T1, ELK1 (Homo sapiens, UniProt P19419 1-428)
T1 sequence: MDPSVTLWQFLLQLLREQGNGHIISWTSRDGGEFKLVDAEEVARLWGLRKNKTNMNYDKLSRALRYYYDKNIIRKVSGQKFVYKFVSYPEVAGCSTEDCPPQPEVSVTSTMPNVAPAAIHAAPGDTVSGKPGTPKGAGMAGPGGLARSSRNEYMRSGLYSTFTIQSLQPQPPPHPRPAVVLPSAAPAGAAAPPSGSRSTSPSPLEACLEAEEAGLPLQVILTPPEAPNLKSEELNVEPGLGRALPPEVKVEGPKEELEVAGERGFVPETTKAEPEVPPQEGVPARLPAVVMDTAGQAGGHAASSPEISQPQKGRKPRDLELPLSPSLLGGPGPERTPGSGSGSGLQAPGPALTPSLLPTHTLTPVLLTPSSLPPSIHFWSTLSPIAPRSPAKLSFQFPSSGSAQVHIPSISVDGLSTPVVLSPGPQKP
Summary of the method: (§1)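 Sequencing on an Illumina NextSeq500 followed washing, crosslinking with 0.1% formaldehyde, proximity ligation (BsaI/T4 ligase, 1 h, 37 °C) and PCR amplification of pools that had been incubated for 30 min at room temperature with 200 nmole of a random double-stranded 16-mer DNA library in Tris/NaCl/DTT/glycerol buffer. Each pool held DNA-barcoded human transcription factors, expressed in yeast as GST fusions and captured on glutathione beads, plus a tag-only sample. Binding signal is a hexamer's read frequency for a factor divided by its frequency in the tag-only sample.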

GABPA = molecular target: T2, GABPA (Homo sapiens, UniProt Q06546 1-454)
T2 sequence: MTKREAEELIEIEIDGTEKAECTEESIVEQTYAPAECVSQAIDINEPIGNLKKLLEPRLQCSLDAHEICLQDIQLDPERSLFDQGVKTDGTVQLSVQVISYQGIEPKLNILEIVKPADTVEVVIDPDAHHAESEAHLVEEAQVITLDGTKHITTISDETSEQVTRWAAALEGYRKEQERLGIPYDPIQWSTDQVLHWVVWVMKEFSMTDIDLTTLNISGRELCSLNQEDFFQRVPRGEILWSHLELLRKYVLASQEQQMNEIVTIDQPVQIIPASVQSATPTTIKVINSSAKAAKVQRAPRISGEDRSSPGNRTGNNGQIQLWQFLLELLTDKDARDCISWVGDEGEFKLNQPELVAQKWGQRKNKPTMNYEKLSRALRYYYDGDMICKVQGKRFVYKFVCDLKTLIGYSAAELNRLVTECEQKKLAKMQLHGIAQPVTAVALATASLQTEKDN
Summary of the method: as §1

ERG = molecular target: T3, ERG (Homo sapiens, UniProt P11308 1-479)
T3 sequence: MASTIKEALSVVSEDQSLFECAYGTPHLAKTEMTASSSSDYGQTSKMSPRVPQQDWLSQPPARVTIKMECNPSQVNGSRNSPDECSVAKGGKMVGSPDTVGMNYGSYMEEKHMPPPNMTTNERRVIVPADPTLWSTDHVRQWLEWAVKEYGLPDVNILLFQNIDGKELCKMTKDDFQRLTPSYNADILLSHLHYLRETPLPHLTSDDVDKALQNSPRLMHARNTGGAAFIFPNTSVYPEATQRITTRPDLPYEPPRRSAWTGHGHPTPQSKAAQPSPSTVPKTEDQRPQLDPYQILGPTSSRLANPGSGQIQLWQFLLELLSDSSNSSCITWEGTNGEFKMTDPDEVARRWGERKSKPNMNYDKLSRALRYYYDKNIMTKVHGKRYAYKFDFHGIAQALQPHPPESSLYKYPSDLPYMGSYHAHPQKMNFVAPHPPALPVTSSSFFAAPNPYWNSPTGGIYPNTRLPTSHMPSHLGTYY
Summary of the method: as §1

ELF1 = ELF1 (Homo sapiens, UniProt P32519 1-619)
Chain of ELF1 (P32519 whole entry): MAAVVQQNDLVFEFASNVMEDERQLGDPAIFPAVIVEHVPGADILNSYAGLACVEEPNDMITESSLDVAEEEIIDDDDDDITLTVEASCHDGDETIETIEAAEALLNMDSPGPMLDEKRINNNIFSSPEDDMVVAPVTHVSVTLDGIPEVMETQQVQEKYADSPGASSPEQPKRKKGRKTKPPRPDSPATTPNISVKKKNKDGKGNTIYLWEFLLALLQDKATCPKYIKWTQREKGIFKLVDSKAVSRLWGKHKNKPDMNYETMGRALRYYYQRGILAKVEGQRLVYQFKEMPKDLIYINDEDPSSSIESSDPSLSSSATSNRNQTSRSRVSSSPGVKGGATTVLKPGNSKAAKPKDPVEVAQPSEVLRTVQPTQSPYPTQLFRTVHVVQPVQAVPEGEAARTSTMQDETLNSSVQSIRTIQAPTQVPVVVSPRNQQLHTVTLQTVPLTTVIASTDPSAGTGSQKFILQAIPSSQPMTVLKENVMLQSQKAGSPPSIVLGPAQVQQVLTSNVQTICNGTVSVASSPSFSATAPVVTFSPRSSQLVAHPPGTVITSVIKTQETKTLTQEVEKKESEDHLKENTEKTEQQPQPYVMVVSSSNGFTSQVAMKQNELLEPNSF
Summary of the method: as §1

SPIB = SPIB (Homo sapiens, UniProt Q01892 1-262)
Chain of SPIB (Q01892 whole entry): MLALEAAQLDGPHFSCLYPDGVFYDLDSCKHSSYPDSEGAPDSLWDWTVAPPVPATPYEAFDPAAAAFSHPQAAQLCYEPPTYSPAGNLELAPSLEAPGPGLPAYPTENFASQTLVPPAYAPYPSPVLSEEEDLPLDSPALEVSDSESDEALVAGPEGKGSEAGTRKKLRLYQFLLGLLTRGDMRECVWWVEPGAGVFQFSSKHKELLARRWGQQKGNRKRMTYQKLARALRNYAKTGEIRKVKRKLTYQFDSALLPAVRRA
Summary of the method: as §1

FEV = molecular target: T4, FEV (Homo sapiens, UniProt Q99581 1-238)
T4 sequence: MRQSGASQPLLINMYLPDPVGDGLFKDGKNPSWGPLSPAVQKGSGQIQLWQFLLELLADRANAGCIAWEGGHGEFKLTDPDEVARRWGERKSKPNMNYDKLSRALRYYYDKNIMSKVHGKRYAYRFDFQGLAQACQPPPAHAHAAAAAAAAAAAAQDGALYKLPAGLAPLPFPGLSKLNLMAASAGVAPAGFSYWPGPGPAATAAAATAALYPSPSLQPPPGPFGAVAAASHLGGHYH
Summary of the method: as §1

ETV5 = ETV5 (Homo sapiens, UniProt P41161 1-510)
Chain of ETV5 (P41161 whole entry): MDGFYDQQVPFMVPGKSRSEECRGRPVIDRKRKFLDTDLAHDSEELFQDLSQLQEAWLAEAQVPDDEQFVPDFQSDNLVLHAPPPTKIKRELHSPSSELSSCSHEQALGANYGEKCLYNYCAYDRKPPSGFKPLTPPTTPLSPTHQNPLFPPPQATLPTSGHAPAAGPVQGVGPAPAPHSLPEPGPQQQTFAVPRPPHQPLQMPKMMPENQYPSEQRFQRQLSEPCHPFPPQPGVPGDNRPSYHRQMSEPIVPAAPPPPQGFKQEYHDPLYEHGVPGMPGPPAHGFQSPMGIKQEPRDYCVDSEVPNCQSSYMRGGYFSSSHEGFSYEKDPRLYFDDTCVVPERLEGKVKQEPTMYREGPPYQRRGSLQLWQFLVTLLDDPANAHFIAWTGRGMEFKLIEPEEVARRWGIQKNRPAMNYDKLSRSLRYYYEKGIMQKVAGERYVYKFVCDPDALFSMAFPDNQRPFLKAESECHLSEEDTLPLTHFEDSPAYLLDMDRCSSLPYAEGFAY
Summary of the method: as §1

ELF4 = ELF4 (Homo sapiens, UniProt Q99607 1-663)
Chain of ELF4 (Q99607 whole entry): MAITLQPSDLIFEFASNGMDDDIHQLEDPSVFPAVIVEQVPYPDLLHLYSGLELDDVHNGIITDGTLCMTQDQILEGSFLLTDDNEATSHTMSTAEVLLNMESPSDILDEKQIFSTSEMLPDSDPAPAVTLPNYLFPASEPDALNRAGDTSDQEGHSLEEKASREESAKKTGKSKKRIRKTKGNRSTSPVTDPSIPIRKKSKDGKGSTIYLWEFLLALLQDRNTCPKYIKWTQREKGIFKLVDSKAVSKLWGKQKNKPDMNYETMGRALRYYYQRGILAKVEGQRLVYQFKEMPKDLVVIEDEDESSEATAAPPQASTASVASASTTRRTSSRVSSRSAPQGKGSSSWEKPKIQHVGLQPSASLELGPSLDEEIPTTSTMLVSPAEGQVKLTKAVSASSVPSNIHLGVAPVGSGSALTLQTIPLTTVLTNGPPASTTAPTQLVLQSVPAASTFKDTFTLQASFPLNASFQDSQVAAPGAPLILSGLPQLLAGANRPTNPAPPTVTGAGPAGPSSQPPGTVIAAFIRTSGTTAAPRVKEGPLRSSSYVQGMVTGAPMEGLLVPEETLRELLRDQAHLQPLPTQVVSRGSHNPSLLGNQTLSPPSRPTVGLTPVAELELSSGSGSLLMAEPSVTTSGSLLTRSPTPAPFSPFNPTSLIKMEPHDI
Summary of the method: as §1

ELK4 = molecular target: T5, ELK4 (Homo sapiens, UniProt P28324-2 1-405)
T5 sequence: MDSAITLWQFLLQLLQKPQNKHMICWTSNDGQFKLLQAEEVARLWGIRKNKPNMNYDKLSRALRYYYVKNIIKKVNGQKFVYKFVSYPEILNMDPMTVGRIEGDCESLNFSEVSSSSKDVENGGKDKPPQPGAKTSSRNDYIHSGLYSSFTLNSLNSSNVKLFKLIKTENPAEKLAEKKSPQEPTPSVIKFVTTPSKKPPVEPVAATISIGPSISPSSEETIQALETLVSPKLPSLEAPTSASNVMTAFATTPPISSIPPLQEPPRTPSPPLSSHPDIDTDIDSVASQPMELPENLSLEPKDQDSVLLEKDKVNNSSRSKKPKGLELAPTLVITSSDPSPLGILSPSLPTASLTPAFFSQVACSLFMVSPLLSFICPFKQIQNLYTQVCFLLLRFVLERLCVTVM
Summary of the method: as §1

ETV2 = molecular target: T6, ETV2 (Homo sapiens, UniProt O00321 1-342)
T6 sequence: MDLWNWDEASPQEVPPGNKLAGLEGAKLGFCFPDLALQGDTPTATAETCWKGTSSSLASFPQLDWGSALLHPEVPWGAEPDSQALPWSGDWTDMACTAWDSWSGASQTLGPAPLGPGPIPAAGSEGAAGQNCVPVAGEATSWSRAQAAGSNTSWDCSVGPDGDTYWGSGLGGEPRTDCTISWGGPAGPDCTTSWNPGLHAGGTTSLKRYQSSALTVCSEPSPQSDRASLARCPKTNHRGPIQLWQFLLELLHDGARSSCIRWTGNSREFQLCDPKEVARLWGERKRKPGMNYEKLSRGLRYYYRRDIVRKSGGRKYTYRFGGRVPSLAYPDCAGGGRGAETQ
Summary of the method: as §1

ELF3 = molecular target: T7, ELF3 (Homo sapiens, UniProt P78545 1-371)
T7 sequence: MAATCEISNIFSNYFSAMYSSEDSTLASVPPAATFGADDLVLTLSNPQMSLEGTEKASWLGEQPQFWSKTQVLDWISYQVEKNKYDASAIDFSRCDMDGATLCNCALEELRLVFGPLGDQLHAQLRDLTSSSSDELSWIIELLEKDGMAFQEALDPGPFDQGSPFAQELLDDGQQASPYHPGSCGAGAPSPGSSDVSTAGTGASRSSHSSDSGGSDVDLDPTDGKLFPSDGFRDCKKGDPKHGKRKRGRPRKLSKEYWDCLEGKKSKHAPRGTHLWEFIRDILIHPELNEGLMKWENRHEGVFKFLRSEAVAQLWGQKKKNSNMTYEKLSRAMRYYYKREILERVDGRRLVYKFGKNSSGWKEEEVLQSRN
Summary of the method: as §1

ETV1 = ETV1 (Homo sapiens, UniProt P50549 1-477)
Chain of ETV1 (P50549 whole entry): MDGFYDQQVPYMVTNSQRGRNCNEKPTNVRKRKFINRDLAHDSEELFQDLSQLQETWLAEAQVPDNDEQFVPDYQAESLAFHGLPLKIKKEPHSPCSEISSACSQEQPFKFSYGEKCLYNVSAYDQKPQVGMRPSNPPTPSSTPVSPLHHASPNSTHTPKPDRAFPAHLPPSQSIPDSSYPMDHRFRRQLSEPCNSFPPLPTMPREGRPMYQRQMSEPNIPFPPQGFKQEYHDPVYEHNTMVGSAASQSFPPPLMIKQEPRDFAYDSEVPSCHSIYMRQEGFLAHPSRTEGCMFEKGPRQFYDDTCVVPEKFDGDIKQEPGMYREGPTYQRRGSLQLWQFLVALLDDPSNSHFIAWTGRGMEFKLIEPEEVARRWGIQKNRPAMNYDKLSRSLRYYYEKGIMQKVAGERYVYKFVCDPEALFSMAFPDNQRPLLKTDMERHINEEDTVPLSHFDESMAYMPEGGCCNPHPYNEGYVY
Summary of the method: as §1

ETV3L = molecular target: T8, ETV3L (Homo sapiens, UniProt Q6ZN32 1-361)
T8 sequence: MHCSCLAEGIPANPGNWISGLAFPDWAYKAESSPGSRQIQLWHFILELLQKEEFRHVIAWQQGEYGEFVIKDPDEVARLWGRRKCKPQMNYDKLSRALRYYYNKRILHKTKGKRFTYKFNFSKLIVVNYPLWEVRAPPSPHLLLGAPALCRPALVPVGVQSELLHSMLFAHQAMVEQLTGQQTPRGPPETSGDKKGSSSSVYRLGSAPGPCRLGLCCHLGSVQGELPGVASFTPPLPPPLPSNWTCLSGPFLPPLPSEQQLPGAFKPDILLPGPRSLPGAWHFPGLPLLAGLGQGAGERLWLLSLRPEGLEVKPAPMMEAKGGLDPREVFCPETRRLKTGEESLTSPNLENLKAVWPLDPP
Summary of the method: as §1

ETS2 = molecular target: T9, ETS2 (Homo sapiens, UniProt P15036 1-469)
T9 sequence: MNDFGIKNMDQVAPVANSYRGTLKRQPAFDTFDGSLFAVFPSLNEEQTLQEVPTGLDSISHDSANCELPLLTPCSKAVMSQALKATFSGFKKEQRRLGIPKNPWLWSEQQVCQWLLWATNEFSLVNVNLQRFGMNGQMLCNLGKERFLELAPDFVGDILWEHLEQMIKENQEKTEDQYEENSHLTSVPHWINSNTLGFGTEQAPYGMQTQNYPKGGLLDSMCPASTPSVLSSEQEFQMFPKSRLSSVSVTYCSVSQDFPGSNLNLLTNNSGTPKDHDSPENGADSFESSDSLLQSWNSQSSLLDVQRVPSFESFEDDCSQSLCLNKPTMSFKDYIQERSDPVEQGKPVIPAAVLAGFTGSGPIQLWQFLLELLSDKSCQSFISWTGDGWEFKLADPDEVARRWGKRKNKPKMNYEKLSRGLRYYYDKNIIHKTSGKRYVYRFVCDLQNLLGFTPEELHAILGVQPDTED
Summary of the method: as §1

SPDEF = molecular target: T10, SPDEF (Homo sapiens, UniProt O95238 1-335)
T10 sequence: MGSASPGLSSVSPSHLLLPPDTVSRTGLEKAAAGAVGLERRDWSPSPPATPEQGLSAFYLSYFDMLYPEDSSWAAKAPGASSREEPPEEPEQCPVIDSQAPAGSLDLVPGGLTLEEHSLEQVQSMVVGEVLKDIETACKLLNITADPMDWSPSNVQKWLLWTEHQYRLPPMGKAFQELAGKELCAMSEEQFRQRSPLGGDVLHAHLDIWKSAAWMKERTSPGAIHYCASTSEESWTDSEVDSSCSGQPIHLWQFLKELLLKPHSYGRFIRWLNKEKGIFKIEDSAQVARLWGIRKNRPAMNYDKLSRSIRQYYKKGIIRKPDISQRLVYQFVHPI
Summary of the method: as §1

ETV7 = molecular target: T11, ETV7 (Homo sapiens, UniProt Q9Y603 1-341)
T11 sequence: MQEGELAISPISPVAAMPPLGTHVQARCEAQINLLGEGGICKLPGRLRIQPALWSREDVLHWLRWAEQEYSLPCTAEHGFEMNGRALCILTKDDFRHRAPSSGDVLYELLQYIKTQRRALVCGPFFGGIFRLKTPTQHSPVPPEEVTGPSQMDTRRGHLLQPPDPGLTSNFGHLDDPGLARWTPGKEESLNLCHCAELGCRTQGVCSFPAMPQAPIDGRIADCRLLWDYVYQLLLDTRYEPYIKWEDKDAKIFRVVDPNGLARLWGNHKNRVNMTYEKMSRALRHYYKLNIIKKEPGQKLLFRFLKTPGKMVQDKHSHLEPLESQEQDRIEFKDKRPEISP
Summary of the method: as §1

ETV3 = molecular target: T12, ETV3 (Homo sapiens, UniProt P41162-2 1-143)
T12 sequence: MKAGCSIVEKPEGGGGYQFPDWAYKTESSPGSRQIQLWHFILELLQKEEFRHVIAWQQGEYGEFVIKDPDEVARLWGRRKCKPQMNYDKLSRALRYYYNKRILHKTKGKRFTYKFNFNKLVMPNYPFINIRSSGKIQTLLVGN
Summary of the method: as §1

ETV6 = ETV6 (Homo sapiens, UniProt P41212 1-452)
Chain of ETV6 (P41212 whole entry): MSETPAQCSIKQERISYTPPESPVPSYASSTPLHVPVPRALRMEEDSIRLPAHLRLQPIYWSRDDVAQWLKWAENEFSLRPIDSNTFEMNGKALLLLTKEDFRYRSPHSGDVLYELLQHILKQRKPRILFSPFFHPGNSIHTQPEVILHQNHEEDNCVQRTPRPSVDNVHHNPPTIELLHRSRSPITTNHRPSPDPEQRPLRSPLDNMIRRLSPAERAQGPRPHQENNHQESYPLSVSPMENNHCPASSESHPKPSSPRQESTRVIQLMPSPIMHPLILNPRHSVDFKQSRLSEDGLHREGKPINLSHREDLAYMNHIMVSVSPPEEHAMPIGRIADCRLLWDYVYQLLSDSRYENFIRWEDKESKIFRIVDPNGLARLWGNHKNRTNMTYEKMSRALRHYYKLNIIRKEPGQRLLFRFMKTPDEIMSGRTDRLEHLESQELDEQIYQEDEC
Summary of the method: as §1

GGTATC
binding signal (ELK1): 1.07 fold enrichment (6-mer frequency, TF over GST control) | binding signal (GABPA): 1.06 fold enrichment (6-mer frequency, TF over GST control) | binding signal (ERG): 1.07 fold enrichment (6-mer frequency, TF over GST control) | binding signal (ELF1): 1.09 fold enrichment (6-mer frequency, TF over GST control) | binding signal (SPIB): 1.04 fold enrichment (6-mer frequency, TF over GST control) | binding signal (FEV): 1.06 fold enrichment (6-mer frequency, TF over GST control) | binding signal (ETV5): 1.06 fold enrichment (6-mer frequency, TF over GST control) | binding signal (ELF4): 1.08 fold enrichment (6-mer frequency, TF over GST control) | binding signal (ELK4): 1.13 fold enrichment (6-mer frequency, TF over GST control) | binding signal (ETV2): 1.23 fold enrichment (6-mer frequency, TF over GST control) | binding signal (ELF3): 1.23 fold enrichment (6-mer frequency, TF over GST control) | binding signal (ETV1): 1.1 fold enrichment (6-mer frequency, TF over GST control) | binding signal (ETV3L): 1.02 fold enrichment (6-mer frequency, TF over GST control) | binding signal (ETS2): 1.01 fold enrichment (6-mer frequency, TF over GST control) | binding signal (SPDEF): 1.33 fold enrichment (6-mer frequency, TF over GST control) | binding signal (ETV7): 1.06 fold enrichment (6-mer frequency, TF over GST control) | binding signal (ETV3): 1.04 fold enrichment (6-mer frequency, TF over GST control) | binding signal (ETV6): 1.03 fold enrichment (6-mer frequency, TF over GST control)

— publication PMC7862700, “An all-to-all approach to the identification of sequence-specific readers for epigenetic DNA modifications on cytosine”
